Assay [1] concerns Plasmodium falciparum Sir2 (PF13_0152, Sir2A). The assay is described as follows: Plasmodium falciparum Sir2A binding compounds – biochemical, small-molecule microarray, 635 nm fluorescence, primary screen (AID 1098).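 Further: score merges spot fluorescence intensity with its signal-to-noise ratio.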 The settings on record: fluorescence 635 nm, higher = more signal.
Assay [2] is described as follows: probe aDKK1 binding to arrayed compounds – biochemical, biotinylated probe, 635/667 nm fluorescence, primary screen (AID 1099).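 Further: score merges 667nm spot fluorescence with signal to noise across triplicate slides; reference of the scale not given here.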 The settings on record: small-molecule microarray, higher = more signal.
Assay [3] in a line: probe aCHRDL2 binding to arrayed compounds – biochemical, biotinylated probe, 635/667 nm fluorescence, primary screen (AID 1100). Particulars: small-molecule microarray, higher = more signal.
The nature of assay [4]: change in splice reporter luminescence, either direction, cell-based, HEK293, spliceosome inhibition project, primary screen (AID 1101).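 Further: HEK293 cells carrying a splicing-competent luciferase reporter gene; test concentration not given here.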 Particulars: HEK293 splicing luciferase reporter, 24 h, higher = more signal, called active from +8 up or from −8 down. In general terms: In a reporter assay the amount or activity of a reporter protein is the signal.
Assay [5] addresses Fibroblast growth factor 10 (Homo sapiens) (UniProt O15520). The assay is described as follows: compounds binding fibroblast growth factor 10 – biochemical, small-molecule microarray, 635 nm fluorescence, primary screen (AID 1102). Particulars: FGF10 binding, fluorescence 635 nm, higher = more signal.
The subject of assay [6] is glycogen synthase kinase-3 (GSK3A per assay name; protocol says GSK3B). The assay is described as follows: compounds binding glycogen synthase kinase-3 – biochemical, small-molecule microarray, 635 nm fluorescence, GSK3A, primary screen (AID 1103). Further: the record names both GSK3A and GSK3B. Particulars: fluorescence 635 nm, higher = more signal.
The target of assay [7] is Epidermal growth factor receptor (Homo sapiens) (UniProt P00533). The assay is described as follows: compounds binding epidermal growth factor receptor – biochemical, small-molecule microarray, 635 nm fluorescence, primary screen (AID 1104).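 Further: score merges 667 nm emission intensity with spot signal to noise over triplicate slides.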 Particulars: EGFR binding, higher = more signal.
Assay [8] deals with Follistatin-related protein 3 (Homo sapiens) (UniProt O95633). Nature of the assay: compounds binding follistatin-related protein 3 – biochemical, small-molecule microarray, 635 nm fluorescence, primary screen (AID 1105).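 Further: score merges emission near 667 nm and signal to noise per printed spot across three slides.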 Particulars: FSTL3 binding, higher = more signal.
The target of assay [9] is Dickkopf-related protein 1 (Homo sapiens) (UniProt O94907). Nature of the assay: small molecules binding DKK1 protein – biochemical, small-molecule microarray, 635 nm fluorescence scan, primary screen (AID 1106).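 Further: score merges emission near 667 nm with signal to noise over three replicate slides.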 The settings on record: higher = more signal.
Assay [10] deals with Inhibin beta A chain (activin A). The assay is described as follows: small molecules binding activin A – biochemical, small-molecule microarray, 635 nm fluorescence scan, primary screen (AID 1107).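 Further: mouse activin A protein probed at 4.33 µg/mL on printed slides; score merges bound-protein fluorescence near 667 nm with spot signal-to-noise.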 Particulars: INHBA, higher = more signal.

SMILES strings stand for the structures. Activity calls are given as the source filed them.

Chain of Fibroblast growth factor 10 (Homo sapiens) (O15520 whole entry, looked up): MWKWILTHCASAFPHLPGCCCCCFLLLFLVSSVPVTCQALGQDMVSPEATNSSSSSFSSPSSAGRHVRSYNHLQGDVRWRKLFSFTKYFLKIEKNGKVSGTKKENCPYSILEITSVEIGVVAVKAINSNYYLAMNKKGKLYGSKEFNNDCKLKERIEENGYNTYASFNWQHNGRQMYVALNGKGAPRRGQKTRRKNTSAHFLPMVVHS
Chain of Dickkopf-related protein 1 (Homo sapiens) (O94907 whole entry, looked up): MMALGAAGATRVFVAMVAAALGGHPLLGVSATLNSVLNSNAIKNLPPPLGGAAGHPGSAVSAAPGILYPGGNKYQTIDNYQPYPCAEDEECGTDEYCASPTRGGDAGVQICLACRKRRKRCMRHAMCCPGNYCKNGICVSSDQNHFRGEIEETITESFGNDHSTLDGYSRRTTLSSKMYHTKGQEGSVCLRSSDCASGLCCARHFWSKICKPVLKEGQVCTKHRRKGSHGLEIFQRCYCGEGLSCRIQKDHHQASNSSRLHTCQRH
Chain of Epidermal growth factor receptor (Homo sapiens) (P00533 whole entry, looked up): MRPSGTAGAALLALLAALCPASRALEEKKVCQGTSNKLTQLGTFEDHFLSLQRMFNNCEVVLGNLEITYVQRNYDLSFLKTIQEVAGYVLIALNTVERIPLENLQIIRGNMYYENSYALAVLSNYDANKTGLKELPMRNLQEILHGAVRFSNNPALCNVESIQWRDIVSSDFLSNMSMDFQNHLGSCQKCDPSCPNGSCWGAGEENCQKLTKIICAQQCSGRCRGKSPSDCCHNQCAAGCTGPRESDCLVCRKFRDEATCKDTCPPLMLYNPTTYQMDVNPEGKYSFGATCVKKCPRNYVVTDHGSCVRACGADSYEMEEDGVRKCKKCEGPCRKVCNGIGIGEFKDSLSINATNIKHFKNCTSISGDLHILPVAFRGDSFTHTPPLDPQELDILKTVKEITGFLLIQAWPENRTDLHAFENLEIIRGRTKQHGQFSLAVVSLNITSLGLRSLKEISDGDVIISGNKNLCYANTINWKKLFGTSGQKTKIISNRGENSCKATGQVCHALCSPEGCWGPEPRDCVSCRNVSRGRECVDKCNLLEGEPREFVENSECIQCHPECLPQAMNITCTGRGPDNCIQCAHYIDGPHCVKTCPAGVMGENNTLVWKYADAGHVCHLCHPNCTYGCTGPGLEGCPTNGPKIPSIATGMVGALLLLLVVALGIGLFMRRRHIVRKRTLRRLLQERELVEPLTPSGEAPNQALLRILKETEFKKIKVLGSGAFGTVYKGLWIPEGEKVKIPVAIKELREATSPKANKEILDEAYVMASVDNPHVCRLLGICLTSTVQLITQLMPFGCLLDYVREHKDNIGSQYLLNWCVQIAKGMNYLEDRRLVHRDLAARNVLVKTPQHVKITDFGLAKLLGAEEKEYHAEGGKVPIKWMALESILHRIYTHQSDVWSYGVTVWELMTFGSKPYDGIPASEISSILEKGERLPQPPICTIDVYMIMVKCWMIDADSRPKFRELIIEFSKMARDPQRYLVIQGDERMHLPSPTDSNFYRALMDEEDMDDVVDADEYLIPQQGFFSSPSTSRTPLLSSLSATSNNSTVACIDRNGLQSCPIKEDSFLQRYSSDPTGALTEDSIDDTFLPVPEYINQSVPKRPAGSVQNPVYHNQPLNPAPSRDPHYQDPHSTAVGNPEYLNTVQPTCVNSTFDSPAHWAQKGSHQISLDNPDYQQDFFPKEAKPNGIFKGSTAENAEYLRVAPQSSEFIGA
Chain of Follistatin-related protein 3 (Homo sapiens) (O95633 whole entry, looked up): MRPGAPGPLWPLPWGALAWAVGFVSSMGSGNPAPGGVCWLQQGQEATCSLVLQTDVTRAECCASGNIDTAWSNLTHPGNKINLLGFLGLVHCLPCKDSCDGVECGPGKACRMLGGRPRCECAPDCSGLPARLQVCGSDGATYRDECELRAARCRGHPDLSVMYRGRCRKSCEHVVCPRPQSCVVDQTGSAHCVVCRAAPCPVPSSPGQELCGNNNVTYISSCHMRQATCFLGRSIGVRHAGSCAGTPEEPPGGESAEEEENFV

`C=C(/C(=C/C[C@H](OC(C)=O)c1ccc(CO)o1)c1cc(C(=O)OC)ccc1OC)C(C)C`: the composite z-score in [1] is -0.415; in [2] it was -0.0153; in assay [3], -0.0899; in assay [5], 0.505; in [6], -0.196; in assay [7], -0.455. In addition, the composite z-score in assay [8] is 0.397; in assay [9], 0.0625; in [10], 0.463. For the same compound, the z-score in assay [4] is -0.0448 (inactive).
On to `COCCOC(=O)N1C(=O)[C@@]2(c3cc(C#CCC(C(=O)OC)C(=O)OC)ccc31)[C@H](c1ccccc1OCCO)N1[C@H](c3ccccc3)[C@H](c3ccccc3)OC(=O)[C@H]1[C@@H]2C(=O)N1CCN(c2ncccn2)CC1`, for which the composite z-score in [1] is 0.875; in [2] it was 0.231; in assay [3] it was 0.237; in assay [5], 1.08; in assay [6], 1.32; in assay [7] it was 0.94. Besides, the composite z-score worked out at 1.45 in assay [8], 0.853 in [9] and 1.14 in assay [10]. Moreover, the z-score in assay [4] was -0.397 (inactive).
For `N#Cc1ccc(NN2C(C(O)C(c3ccccc3)c3ccccc3)C=CC3C(=O)N(c4ccccc4)C(=O)C32)cc1` (stereo not given), the composite z-score in assay [1] was 0.793; in assay [2], 0.609; in assay [3], 0.725; in [5] it was 1.2; in [6], 1.28; in [7] it was -0.0158. In addition, the composite z-score in assay [8] is 0.864; in assay [9] it was -1.06; in [10], 0.0017. For the same compound, the z-score in assay [4] was -0.327 (inactive).
Take `CC(C)N1C(=O)C[C@@](C(=O)NCC(F)(F)F)(c2ccc([N+](=O)[O-])cc2)[C@H]1c1ccc(CO)cc1`: the composite z-score in assay [1] is 1.42; in [2] it was -0.186; in [3], 0.52; in assay [5], -0.244; in [6], 0.0211; in assay [7] it was -0.399. For the same compound, the composite z-score was -0.241 in [8], -0.272 in assay [9] and 0.5 in assay [10]. In addition, the z-score in assay [4] was -0.259 (inactive).
In the case of `O=C1C2C=CC(C(O)c3cc(C(F)(F)F)cc(C(F)(F)F)c3)N(n3cnnc3)C2C(=O)N1Cc1ccccc1` (stereo not given), the composite z-score in [1] is 0.716; in assay [2], -0.0958; in assay [3] it was 0.531; in assay [5] it was -0.409; in assay [6], -0.261; in assay [7] it was -0.165. Further, the composite z-score in assay [8] is -0.103; in assay [9], -1.17; in [10], -0.301. Besides, the z-score in [4] was -0.27 (inactive).
As for `O=C1O[C@@H](c2ccccc2)[C@@H](c2ccccc2)N2[C@@H](c3ccccc3OCCO)[C@]3(C(=O)Nc4ccccc43)[C@@H](C(=O)Nc3nc4ccccc4s3)[C@H]12`, the composite z-score in [1] was found to be 1.02; in assay [2] it was 1.05; in assay [3], 0.0859; in assay [5] it was 1.23; in [6], 1.02; in assay [7] it was 0.383. The values for the composite z-score in assay [8], in assay [9] and in assay [10] were 0.799, 0.287 and 0.33, respectively. Further, the z-score in assay [4] is -1.86 (inactive).
`COc1ccc(CCNC(=O)[C@@]2(C)c3ccccc3C(=O)N(C(C)C)[C@H]2c2ccc(CO)cc2)cc1`: the composite z-score in [1] is 0.5; in assay [2] it was 0.056; in assay [3], -0.0776; in [5], 0.558; in [6], -0.0218; in assay [7], 0.41. In addition, the composite z-score in assay [8] worked out at 0.335; in assay [9], 0.503; in assay [10] it was 0.918. Besides, the z-score in [4] was -0.36 (inactive).
For `CN1C(=O)C2C=CC(C(O)C#Cc3ccccc3)N(N3CCCCC3)C2C1=O` (stereo not given), the composite z-score came out at 1.68 in [1]; 1.01 in assay [2]; 1.09 in assay [3]; 0.945 in assay [5]; 0.216 in [6]; 0.568 in assay [7]. Besides, the composite z-score in [8] worked out at 0.731; in assay [9], 0.0369; in assay [10] it was 1.18. The z-score in assay [4] was 0.762 (inactive).
On to `COc1ccc(C(=O)Nc2ccc(CN3C(=O)[C@]4(O[C@H](CCO)[C@@H]([Si](C)(C)c5ccc(OC)cc5)[C@@H]4C)c4ccccc43)cc2)cc1`, for which the composite z-score in assay [1] is 1.21; in assay [2] it was -0.122; in assay [3], 0.326; in assay [5], 0.708; in [6], 0.762; in assay [7], 0.231. Further, the composite z-score in assay [8] stood at 1.02; in assay [9], 0.241; in assay [10], 1.3. Besides, the z-score in assay [4] is -3.38 (inactive).
Take `CC(C)N1C(=O)c2ccccc2[C@](C)(C(=O)NCCN2CCOCC2)[C@@H]1c1ccc(CO)cc1`: the composite z-score is 0.24 in assay [1]; -0.0879 in assay [2]; 0.987 in [3]; -0.499 in assay [5]; -0.608 in assay [6]; -1.13 in [7]. Also, the composite z-score is -0.115 in assay [8], -0.75 in assay [9] and 0.503 in assay [10]. Besides, in [4], the z-score is 0.0672 (inactive).
Take `O=C1c2ccccc2[C@](Cc2ccccc2I)(C(=O)NCC(F)(F)F)[C@H](c2ccc(CO)cc2)N1Cc1ccccc1Cl`: the composite z-score was 1.4 in assay [1]; -0.0951 in assay [2]; 0.502 in [3]; 0.588 in [5]; 0.539 in assay [6]; 0.0527 in assay [7]. Further, the figures for the composite z-score in [8], in [9] and in assay [10] were 0.923, -0.19 and 0.41, respectively. In [4], the z-score is -0.504 (inactive).
Regarding `CCCC[C@H]1OB(O)C[C@H]2C1=C(COC)C[C@H]1C(=O)N(C)C(=O)[C@H]12`, the composite z-score in [1] was 0.0079; in [2], -0.252; in [3], -0.599; in [5] it was 0.486; in [6], -0.0431; in [7], 0.12. The composite z-score in [8] came to 0.564; in assay [9], 0.281; in assay [10] it was 0.687. Also, the z-score in assay [4] is 0.377 (inactive).
Turning to `CC(C)[Si]1(C(C)C)O[C@@H](c2ccccc2)c2cc(-c3ccc(-c4ccc(Cl)c(Cl)c4)o3)nc(-c3ccccc3)c21`, the composite z-score is 0.735 in assay [1]; 0.0699 in [2]; 0.234 in assay [3]; 0.353 in [5]; -0.514 in assay [6]; 0.0831 in assay [7]. Besides, the composite z-score in assay [8] is 0.0331; in assay [9], -0.172; in assay [10], 0.756. In addition, in assay [4], the z-score is 0.115 (inactive).
For the compound `COc1cc2c(cc1OC)CN(C(=O)[C@H]1[C@@H]3C(=O)O[C@@H](c4ccccc4)[C@@H](c4ccccc4)N3[C@@H](c3ccc(O)cc3)[C@]13C(=O)Nc1ccccc13)CC2`, the composite z-score was 1.23 in assay [1]; -0.0009 in [2]; -0.123 in assay [3]; 0.708 in [5]; 0.691 in assay [6]; -0.0502 in assay [7]. Besides, the composite z-score in assay [8] is -0.276; in [9], -0.198; in assay [10], -0.188. Further, in [4], the z-score was -0.0299 (inactive).
`COC(=O)[C@@]1(CCS(=O)(=O)c2ccccc2)N=C(c2ccc(OCCCO)cc2)O[C@H]1c1ccccc1CN=[N+]=[N-]`: the composite z-score worked out at 1.21 in assay [1]; 1.11 in [2]; 1.2 in assay [3]; 0.336 in assay [5]; 1.24 in assay [6]; 0.143 in [7]. Moreover, the composite z-score was 1.01 in assay [8], -0.0332 in assay [9] and 0.799 in [10]. Besides, the z-score in [4] is 0.362 (inactive).
`C=C(COC)C(=O)CC[C@@H](OC(C)=O)c1ccc(CO)o1`: the composite z-score in [1] was 1.38; in assay [2], 0.0244; in assay [3], -0.45; in [5], 1.24; in assay [6], 0.139; in assay [7] it was -0.42. Also, the composite z-score in assay [8] was 1.52; in [9], 1.48; in [10], 1.38. Further, in assay [4], the z-score is 0.264 (inactive).

The record behind these values is PubChem BioAssay.
